Consider 39 compounds from PubChem BioAssay.

Each structure is given as a SMILES string. Several values for one entry are separate records, joined by “and”; a condition that tells them apart may be missing. Identical values can stand only once.

The nature of one assay: COS7 lysate on small-molecule microarray, probe aHis, 635 nm (AID 1123).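 Further: z-score combines 667nm fluorescence intensity with signal-to-noise per printed compound spot.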 The settings on record: COS7 cell lysate, fluorescence, higher = more signal.
As for `CCCCCN1CC=CC23O[C@@H]4C=CCCOC(=O)C4[C@H]2C(=O)N(C(C)CO)[C@@H]3C1=O` (some centres undefined), the composite z-score was 0.654 and 1.55.
The same measure, in the same setting: then `C=C[C@H](OC)[C@@H](O)c1ccc(OCCO)cc1`, with -0.358 and -0.494.
As to `CCCCN1CC=CC23O[C@@H]4C=CCCOC(=O)C4[C@H]2C(=O)N(C(C)CO)[C@@H]3C1=O` (some centres undefined), the composite z-score was 0.462 and 0.472.
Still for that read-out and setting: then `C=CCN(CCCCC)C(=O)C1N(CCOCCO)C(=O)C2C(C(=O)O)C3C=CC21O3` (centres undefined), with -0.568 and 0.294; and `C=CCN(CCCCC)C(=O)C(c1cccs1)N(C(=O)/C=C\C(=O)O)c1ccc(CCO)cc1` (centres undefined), with 0.455 and -0.0142.
Regarding `O=C1NC(=O)C2C1C=CC(C(O)c1ccc([N+](=O)[O-])cc1)N2Nc1ccc(Cl)cc1Cl` (centres undefined), the composite z-score was 2.95 and 2.03.
In the case of `COC(=O)[C@@]1(Cc2ccccc2)[C@H]2c3cc(C(=O)N(C)C)n(C[C@H](O)CO)c3C[C@H]2CN1C(=O)c1ccccc1`, the composite z-score is 3.13 and 1.27.
On the same count and under the same terms, as for `CO[C@H]1COC(=O)CC=C[C@@H](C)COC(=O)[C@H](CCSC)NC(=O)CC=C[C@@H]1C`, the figure is -0.335 and -0.552; as for `C=CC[C@@H](O)c1ccc(O)c2ccccc12`, 1.18 and 1.3; as for `CCOC(=O)C[C@H]1[C@H](OC(=O)c2ccccc2-c2ccccc2)[C@@H](NC(=O)Cc2ccc(OC)cc2)c2cc(OCCCO)ccc2N1C(=O)c1ccc2ccccc2n1`, 0.411 and 1.57.
For `CN1C(=O)C2CC=C([C@H]3Oc4ccccc4S(=O)(=O)N4CCC[C@@H]34)CC2C1=O` (some centres undefined), the composite z-score is -0.616 and -0.564.
Still for that read-out and setting: as for `C[N+](C)(C)CCCCNC(=O)[C@H]1C[C@H]2C(=O)N[C@@H](CCCC[N+](C)(C)C)C(=O)N2[C@H]1c1ccc(O)cc1`, the figure is 0.385 and 0.233; as for `C=CCN(Cc1ccccc1)C(=O)C1N(c2c(Cl)cccc2CO)C(=O)C2C(C(=O)O)C3C=CC21O3` (centres undefined), -0.908 and -0.629.
Still for that read-out and setting: then `O=C1[C@H]2[C@H]3[C@H](O)[C@H](O)CC(=NOCc4ccccc4)[C@H]3CC[C@H]2C(=O)N1Cc1ccccc1`, with 0.233; and `COC(=O)[C@@]1(Cc2ccc(F)cc2)[C@H]2c3cc(C(=O)N4CCCC4)n(Cc4c(CO)[nH]cc(C)c4=O)c3C[C@H]2CN1C(=O)c1ccccc1`, with 2.88 and 2.95.

The next assay is described as follows: probe aLAP1 signal on lysate-treated microarray – cell lysate, small-molecule microarray, COS7 lysate, primary screen (AID 1124).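 Further: lysate comes from COS7 cells expressing LAP1 and is applied at 0.3 µg/mL; score merges spot fluorescence near 667 nm with signal-to-noise over triplicate slides.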 The settings on record: probe aLAP1, fluorescence, higher = more signal.
With `C=CCN(C(=O)C(c1cccs1)N(C(=O)/C=C\C(=O)O)c1ccc(CCO)cc1)c1ccc(OC)cc1` (centres undefined), the composite z-score is -1.17 and 0.112.
Still for that read-out and setting: then `CO[C@@H]1COC(=O)CC=C[C@H](C)COC(=O)[C@H](C)NC(=O)CC=C[C@H]1C`, with -0.235.
Consider `CCOC(=O)c1ccc(NC(=O)O[C@H]2[C@H](OC(=O)Nc3ccccc3)[C@@H](OC(=O)Nc3ccccc3)[C@@H](OC)O[C@@H]2CO)cc1`, for which the composite z-score was 0.336 and 0.278.
The same measure, in the same setting: then `COC(=O)C1=C(C)N(Cc2ccccc2)C2=C(C(=O)c3ccccc3)[C@H](c3ccccc3)[C@@](O)(C(=O)OC)C(=O)N2[C@@H]1c1ccccc1`, with 0.0568 and 0.016.
The same measure, in the same setting: as for `C[C@@]1([C@@H](NC(=O)Cc2ccccc2)c2ccc(-c3ccccc3)cc2)C[C@H]1C1CCCCC1`, the figure is 0.566 and 1.22 and 0.475.
Consider `CC(CO)N1C(=O)[C@@H]2C3C(=O)OCCC=C[C@H]3OC23C=CCN(CCN2CCOCC2)C(=O)[C@@H]13` (some centres undefined), for which the composite z-score was -0.657 and 0.721.
The same measure, in the same setting: as for `C=C[C@H](C)[C@H](O)c1ccc(O)c2ccccc12`, the figure is -0.055 and -0.15.
Consider `C=CCN(CCCC)C(=O)C(c1cccs1)N(C(=O)/C=C\C(=O)O)c1c(Cl)cccc1CO` (centres undefined), for which the composite z-score was -0.307 and 0.993.
Compound `C#CCCCON=C1C[C@@H](O)[C@@H](O)[C@@H]2[C@@H]3C(=O)N(C4CCCCC4)C(=O)[C@@H]3CC[C@H]12` yielded a composite z-score of 0.806.
Same read-out and setting: then `Cc1ccc(S(=O)(=O)N[C@H]2COC(=O)[C@@H](C)COC(=O)[C@H](C)NC(=O)CC=C[C@H]2C)cc1`, with -0.34; and `C=CCN(C(=O)C1N(CCOCCO)C(=O)C2C(C(=O)O)C3C=CC21O3)C(C)(C)C` (centres undefined), with -0.882 and -0.478; and `C=CCN(CCCC)C(=O)C1N(CCOCCO)C(=O)C2C(C(=O)O)C3C=CC21O3` (centres undefined), with 0.675 and 0.0426.
`COc1ccc(COC(=O)NN=C2C[C@@H](O)[C@@H](O)[C@@H]3[C@@H]4C(=O)N(C(C)(C)C)C(=O)[C@@H]4CC[C@H]23)cc1`: the composite z-score stood at 1.51.
The same measure, in the same setting: then `COC(=O)C1=C2N(Cc3ccccc3)C(C)=C(C(=O)OC)[C@@H](c3ccccc3)N2C(=O)[C@](O)(C(=O)OC)C1`, with -0.109 and 0.809.
On the same count and under the same terms, as for `C[N+](C)(C)CCCCNC(=O)[C@@H]1C[C@@H]2C(=O)N[C@@H](CCCC[N+](C)(C)C)C(=O)N2[C@@H]1c1cccc(OCCO)c1`, the figure is 0.0458 and 1.65; as for `C[C@@H]1CC[C@H]2C(=O)N3[C@@H](CC[C@@H](C)[C@@H]3c3ccc(-c4ccco4)cc3)C(=O)N2[C@H]1c1ccc(-c2ccco2)cc1`, 0.412 and -0.258.
The same measure, in the same setting: then `C=CCN(Cc1ccccc1)C(=O)C1N(c2ccc(CCO)cc2)C(=O)C2C(C(=O)O)C3C=CC21O3` (centres undefined), with -0.418 and -0.931; and `CC(C)N1CC=CC23O[C@@H]4C=CCCOC(=O)C4[C@H]2C(=O)N(C(C)CO)[C@@H]3C1=O` (some centres undefined), with 0.866 and -0.361; and `CC(C)C(=O)N[C@@H]1CCCN1C(=O)C=Cc1ccccc1`, with -0.086.
Turning to `CO[C@@H]1COC(=O)[C@H](Cc2ccccc2)NC(=O)CC=C[C@@H](C)[C@H](OC)COC(=O)[C@@H](C)NC(=O)CC=C[C@H]1C`, the composite z-score is -0.502 and 0.07.
On the same count and under the same terms, as for `COC(=O)[C@@]1(Cc2ccc(OC)cc2)[C@H]2c3cc(C(=O)N(C)C)n(Cc4ccc(O)c(OC)c4)c3C[C@H]2CN1C(=O)c1ccccc1`, the figure is 1.17 and 0.341; as for `C=CCN(CCCCC)C(=O)C1N(CCCCCCO)C(=O)C2C(C(=O)O)C3C=CC21O3` (centres undefined), 0.752 and -0.289; as for `O=c1n(-c2ccccc2)c(=O)n2n1CC[C@@H]1C(=NOC[C@@H](O)COCc3ccco3)[C@H]3O[C@H]3[C@@H](O)[C@@H]12`, -0.0025 and -0.111.
Same read-out and setting: then `CCOC(=O)NN=C1C[C@@H](O)[C@@H](O)[C@@H]2[C@@H]3C(=O)N(Cc4ccc5c(c4)OCO5)C(=O)[C@@H]3CC[C@@H]12`, with -0.377; and `CCCCCN1CC=CC23O[C@@H]4C=CCCOC(=O)C4[C@H]2C(=O)N(C(C)CO)[C@@H]3C1=O` (some centres undefined), with 0.114 and 0.885.
Still for that read-out and setting: as for `C=C[C@H](OC)[C@@H](O)c1ccc(OCCO)cc1`, the figure is 0.581 and -0.234; as for `CCCCN1CC=CC23O[C@@H]4C=CCCOC(=O)C4[C@H]2C(=O)N(C(C)CO)[C@@H]3C1=O` (some centres undefined), 0.216 and 0.436; as for `C=CCN(CCCCC)C(=O)C1N(CCOCCO)C(=O)C2C(C(=O)O)C3C=CC21O3` (centres undefined), -0.615 and 1.6.
For the compound `C=CCN(CCCCC)C(=O)C(c1cccs1)N(C(=O)/C=C\C(=O)O)c1ccc(CCO)cc1` (centres undefined), the composite z-score is 0.411 and 0.0933.
With `O=C1NC(=O)C2C1C=CC(C(O)c1ccc([N+](=O)[O-])cc1)N2Nc1ccc(Cl)cc1Cl` (centres undefined), the composite z-score is 0.673 and 1.28.
On the same count and under the same terms, as for `COC(=O)[C@@]1(Cc2ccccc2)[C@H]2c3cc(C(=O)N(C)C)n(C[C@H](O)CO)c3C[C@H]2CN1C(=O)c1ccccc1`, the figure is 0.562 and 0.966; as for `CO[C@H]1COC(=O)CC=C[C@@H](C)COC(=O)[C@H](CCSC)NC(=O)CC=C[C@@H]1C`, 0.383 and -1.41.
On to `C=CC[C@@H](O)c1ccc(O)c2ccccc12`, for which the composite z-score is 0.207 and -0.0872.
On the same count and under the same terms, then `CCOC(=O)C[C@H]1[C@H](OC(=O)c2ccccc2-c2ccccc2)[C@@H](NC(=O)Cc2ccc(OC)cc2)c2cc(OCCCO)ccc2N1C(=O)c1ccc2ccccc2n1`, with -0.264 and 0.286; and `CN1C(=O)C2CC=C([C@H]3Oc4ccccc4S(=O)(=O)N4CCC[C@@H]34)CC2C1=O` (some centres undefined), with 0.892 and -0.263; and `C[N+](C)(C)CCCCNC(=O)[C@H]1C[C@H]2C(=O)N[C@@H](CCCC[N+](C)(C)C)C(=O)N2[C@H]1c1ccc(O)cc1`, with -0.126 and -0.102.
As for `C=CCN(Cc1ccccc1)C(=O)C1N(c2c(Cl)cccc2CO)C(=O)C2C(C(=O)O)C3C=CC21O3` (centres undefined), the composite z-score was -0.628 and -0.742.
On the same count and under the same terms, as for `O=C1[C@H]2[C@H]3[C@H](O)[C@H](O)CC(=NOCc4ccccc4)[C@H]3CC[C@H]2C(=O)N1Cc1ccccc1`, the figure is -0.123.
Take `COC(=O)[C@@]1(Cc2ccc(F)cc2)[C@H]2c3cc(C(=O)N4CCCC4)n(Cc4c(CO)[nH]cc(C)c4=O)c3C[C@H]2CN1C(=O)c1ccccc1`: the composite z-score was 0.614 and 0.478.
